# Measured values taken from ChEMBL document CHEMBL1201862, “PubChem BioAssay data set” (2004).
# These assays gave more results; the selection is not random.
# Biological target: Pyruvate kinase PKM (Homo sapiens) (UniProt P14618)
# Assay: Confirmation Concentration-Response Assay for Activators of Human Muscle isoform 2 Pyruvate Kinase: for Probe SAR.
# Assay type: functional; call rule not given here
# Chain of Pyruvate kinase PKM (Homo sapiens) (P14618 2-531 limits assumed): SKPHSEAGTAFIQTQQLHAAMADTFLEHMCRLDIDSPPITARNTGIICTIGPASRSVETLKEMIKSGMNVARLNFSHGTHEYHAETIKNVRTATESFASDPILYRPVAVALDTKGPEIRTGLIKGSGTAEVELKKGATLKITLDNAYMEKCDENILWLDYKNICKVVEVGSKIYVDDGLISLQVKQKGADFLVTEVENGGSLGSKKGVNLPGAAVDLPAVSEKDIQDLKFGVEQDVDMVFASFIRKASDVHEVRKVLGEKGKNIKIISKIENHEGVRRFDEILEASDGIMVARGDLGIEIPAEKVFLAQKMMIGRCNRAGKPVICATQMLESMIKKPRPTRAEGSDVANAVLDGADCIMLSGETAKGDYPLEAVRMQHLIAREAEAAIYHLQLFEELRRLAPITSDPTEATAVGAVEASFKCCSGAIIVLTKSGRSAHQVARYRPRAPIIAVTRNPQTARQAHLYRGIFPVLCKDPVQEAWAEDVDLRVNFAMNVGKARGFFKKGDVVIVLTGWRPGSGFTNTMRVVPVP
structure (smiles),measurement,value
C[N+](C)(C)c1cccc(S(=O)(=O)N2CCCN(S(=O)(=O)c3ccc4c(c3)OCCO4)CC2)c1,Potency,16.3 µM (active)
